Measured values: PubChem BioAssay AID1159580 (chemical genetic matrix, 2015)
Values joined by “and” are separate entries in the source; they are usually repeats but may differ in a detail not shown here. Equal entries are not always repeated. Among all 5,500 compounds or so, about 2,000 (36%) were called active. Another 18% or so got no clear call; they are omitted. No stated cut-off is given here; in the data, active means normalized growth mostly below about 0.91 (no sharp cut-off); inconclusive means no clear call, values can overlap the other calls; inactive means mostly above about 0.92. The list shows a part of the results.

Assay: chemical genetic growth profiling, strain panel (AID 1159580);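 further: tested at 20 µM; growth read once vehicle control cultures reached saturation at 30 °C; 1 = growth at the plate median or of vehicle wells; lower values mean less growth of the strain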
Details: S. cerevisiae deletion strains, growth OD

Measured: normalized growth

CCOC(=O)C1=C[C@]2(CC)CCCN3CCc4c(n1c1ccccc41)[C@@H]32
inactive: locus YAL021C, strain ccr4, active compounds read low 1.03 | locus YAL026C, strain drs2, active compounds read low 1.02 | locus YAL030W, strain snc1, active compounds read low 1.03 | locus YBL061C, strain skt5, active compounds read low 1.02 | locus YBR009C, strain hhf1, active compounds read low 1.02 | locus YBR021W, strain FUR4, active compounds read low 1.02 | locus YBR023C, strain chs3, active compounds read low 1.03 | locus YBR171W, strain sec66, active compounds read low 1.02 | locus YBR229C, strain ROT2, active compounds read low 0.957 | locus YBR231C, strain swc5, active compounds read low 1.02 | locus YBR279W, strain paf1, active compounds read low 1.01 | locus YCL011C, strain gbp2, active compounds read low 1.03 | locus YCL016C, strain dcc1, active compounds read low 1.02 | locus YCL029C, strain bik1, active compounds read low 0.974 | locus YCL061C, strain MRC1, active compounds read low 1.02 | locus YCL069W, strain vba3, active compounds read low 1.02 | locus YCR088W, strain abp1, active compounds read low 1.02 | locus YDL005C, strain med2, active compounds read low 1.02 | locus YDL035C, strain GPR1, active compounds read low 0.977 | locus YDL040C, strain nat1, active compounds read low 1.03 | locus YDL074C, strain BRE1, active compounds read low 0.928 | locus YDL101C, strain DUN1, active compounds read low 0.957 | locus YDL134C, strain PPH21, active compounds read low 0.998 | locus YDL185W, strain tfp1, active compounds read low 0.985 | locus YDL192W, strain arf1, active compounds read low 0.975 | locus YDR001C, strain nth1, active compounds read low 1.03 | locus YDR069C, strain doa4, active compounds read low 1.05 | locus YDR101C, strain arx1, active compounds read low 0.969 | locus YDR137W, strain rgp1, active compounds read low 0.967 | locus YDR150W, strain NUM1, active compounds read low 0.984 | locus YDR159W, strain sac3, active compounds read low 1.02 | locus YDR162C, strain NBP2, active compounds read low 0.937 | locus YDR195W, strain ref2 1.07 | locus YDR297W, strain sur2, active compounds read low 1.02 | locus YDR318W, strain mcm21, active compounds read low 0.969 | locus YDR334W, strain swr1, active compounds read low 1.03 | locus YDR335W, strain msn5, active compounds read low 1.01 | locus YDR388W, active compounds read low 0.97 | locus YDR392W, strain spt3, active compounds read low 0.979 | locus YDR502C, strain sam2, active compounds read low 0.947 | locus YEL003W, strain gim4, active compounds read low 1.02 | locus YEL037C, strain rad23, active compounds read low 1.01 | locus YEL061C, strain CIN8 (second series), active compounds read low 1.04 | locus YEL061C, strain CIN8, active compounds read low 0.979 | locus YER015W, strain faa2, active compounds read low 1.03 | locus YER016W, strain bim1, active compounds read low 1.01 | locus YER110C, active compounds read low 0.975 | locus YER111C, strain swi4, active compounds read low 1.02 | locus YER155C, strain BEM2 (second series), active compounds read low 0.992 | locus YER155C, strain BEM2, active compounds read low 1.01 | locus YER167W, strain BCK2, active compounds read low 1 | locus YFR010W, strain ubp6, active compounds read low 1.03 | locus YGL078C, strain dbp3, active compounds read low 0.979 | locus YGL086W, strain mad1, active compounds read low 0.948 | locus YGL167C, strain pmr1, active compounds read low 1.01 | locus YGL173C, strain kem1, active compounds read low 1.04 | locus YGL227W, strain vid30, active compounds read low 1.03 | locus YGL240W, strain doc1, active compounds read low 1.03 | locus YGL248W, strain PDE1, active compounds read low 0.954 | locus YGL253W, strain hxk2, active compounds read low 1.03 | locus YGR135W, strain pre9, active compounds read low 1 | locus YGR252W, strain gcn5, active compounds read low 1.03 | locus YHR013C, strain ard1, active compounds read low 1.01 | locus YHR027C, strain rpn1, active compounds read low 1.03 | locus YHR030C, strain SLT2, active compounds read low 0.994 and 1.01 | locus YHR079C, strain IRE1 (second series), active compounds read low 0.985 | locus YHR079C, strain IRE1, active compounds read low 1.03 | locus YHR094C, strain hxt1, active compounds read low 0.977 | locus YHR129C, strain ARP1, active compounds read low 0.987 | locus YHR142W, strain chs7, active compounds read low 1.01 | locus YHR200W, strain rpn10, active compounds read low 0.979 | locus YIL066C, strain RNR3, active compounds read low 0.946 | locus YIL073C, strain SPO22, active compounds read low 1.02 | locus YIL125W, strain kgd1, active compounds read low 0.985 | locus YIR030C, strain dcg1, active compounds read low 0.981 | locus YJL092W, strain hpr5, active compounds read low 1.02 | locus YJL095W, strain BCK1 (second series), active compounds read low 1.01 | locus YJL095W, strain BCK1, active compounds read low 0.867 and 1.02 | locus YJL115W, strain asf1, active compounds read low 1.05 | locus YJL129C, strain trk1, active compounds read low 1.01 | locus YJL134W, strain LCB3, active compounds read low 0.991 | locus YJL154C, strain vps35, active compounds read low 1.01 | locus YJL164C, strain tpk1, active compounds read low 1.01 | locus YJL166W, strain qcr8, active compounds read low 1.02 | locus YJL168C, strain set2, active compounds read low 0.979 | locus YJL187C, strain SWE1 (second series), active compounds read low 0.927 | locus YJR043C, strain POL32, active compounds read low 0.941 | locus YJR066W, strain TOR1, active compounds read low 0.967
